According to the supplement of paper PMC3334620:
In all, about 33,000 sequences were measured (“E-score (-0.5 to 0.5)”: median about -0.056, highest 2% from about 0.38 on). The list comes from a sample in which the highest values are over-represented; it also holds similar and randomly drawn sequences.

target: Stb4 (UniProt P50104); assay: PBM E-score (8-mer binding enrichment) (E-score (-0.5 to 0.5)); higher = stronger / more preferred TF binding; details: protein concentration: 200 nM; construct: GST-DNA-binding domain
Sequence of UniProt P50104 (P50104 whole entry, the tested form may be a part): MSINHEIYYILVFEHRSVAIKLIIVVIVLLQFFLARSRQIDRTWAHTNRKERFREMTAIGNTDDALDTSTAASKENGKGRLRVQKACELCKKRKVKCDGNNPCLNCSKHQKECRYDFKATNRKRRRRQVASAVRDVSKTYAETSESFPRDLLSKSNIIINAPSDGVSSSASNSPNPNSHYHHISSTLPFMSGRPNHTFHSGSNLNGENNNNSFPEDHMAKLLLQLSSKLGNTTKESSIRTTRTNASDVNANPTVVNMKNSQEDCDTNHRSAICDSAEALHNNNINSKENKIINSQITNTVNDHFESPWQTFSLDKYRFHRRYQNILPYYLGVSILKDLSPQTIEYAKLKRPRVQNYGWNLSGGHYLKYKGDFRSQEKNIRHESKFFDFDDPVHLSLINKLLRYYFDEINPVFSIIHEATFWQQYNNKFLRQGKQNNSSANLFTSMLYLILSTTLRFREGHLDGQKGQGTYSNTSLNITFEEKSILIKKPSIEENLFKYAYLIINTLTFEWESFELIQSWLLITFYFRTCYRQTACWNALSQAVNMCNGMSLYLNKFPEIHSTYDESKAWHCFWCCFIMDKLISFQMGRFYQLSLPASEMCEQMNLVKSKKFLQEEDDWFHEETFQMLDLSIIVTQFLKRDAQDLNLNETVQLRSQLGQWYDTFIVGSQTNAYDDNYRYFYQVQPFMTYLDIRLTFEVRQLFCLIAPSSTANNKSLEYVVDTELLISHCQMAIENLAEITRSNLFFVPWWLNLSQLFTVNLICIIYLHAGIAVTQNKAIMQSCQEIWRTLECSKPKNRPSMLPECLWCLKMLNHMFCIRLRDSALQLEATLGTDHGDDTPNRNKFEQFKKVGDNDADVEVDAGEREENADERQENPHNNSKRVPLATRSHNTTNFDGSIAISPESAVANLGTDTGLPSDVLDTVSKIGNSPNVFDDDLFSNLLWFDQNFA
Procedure, shortened: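 Using PURExpress in vitro transcription/translation, GST-tagged yeast transcription factors were made in full-length or DNA-binding-domain form. These were applied at about 100-200 nM to double-stranded universal all-10-mer Agilent arrays, and bound protein was detected with fluorescent anti-GST. Scans were normalised with masliner before the Universal PBM Analysis Suite assigned E-scores to ungapped eight-base words pooled with their reverse complements.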

| Sequence | PBM E-score |
| --- | --- |
| ATGTAGCC | 0.136 |
| GTTTCCAA | -0.1 |
| AGCTTCCA | 0.0259 |
| AGGAAGGA | -0.282 |
| ACATCACC | 0.0212 |
| GAACGGTC | 0.148 |
| GTGGTCCA | -0.0876 |
| GCTCCCCA | -0.311 |
| ATCGGAAT | 0.434 |
| CTGTCGGA | 0.353 |
| GCGAGGCC | -0.243 |
| AAATCATG | -0.27 |
| ACCCGATC | 0.333 |
| CTTTCCGA | 0.463 |
| CGGCCTGA | 0.0862 |
| AGGGTAAA | 0.0281 |
| CCCTCGTA | -0.114 |
| AGCCAGAT | 0.0138 |
| AATCCGTA | 0.12 |
| CAACTAGG | -0.0487 |
| GATTGAGA | -0.0336 |
| ATTGCCGA | 0.451 |
| ACTACCCG | 0.401 |
| CGAGACGC | 0.14 |
| TTCCAGAA | -0.0529 |

| Sequence | PBM E-score |
| --- | --- |
| CAGGGAGA | -0.266 |
| GGGTCGAA | 0.0324 |
| AGGTTCCC | -0.0987 |
| GGGGTTTA | -0.0416 |
| CGTCTTTA | -0.0915 |
| CAATTGGA | -0.112 |
| AAACCCGT | -0.00663 |
| CGTCCCGA | 0.402 |
| AATATCTA | -0.0944 |
| CACCCAGC | 0.0106 |
| CGATCGGA | 0.322 |
| CGAGCAGC | 0.15 |
| ATTCCCGA | 0.451 |
| TGCGAACA | -0.144 |
| CGCCTCCC | -0.0433 |
| TATCGGAA | 0.431 |
| AATTTCGG | 0.393 |
| AGTATCCA | 0.0731 |
| CCGGTCCA | 0.0504 |
| GGAAAGTA | 0.172 |
| CCCTATAC | -0.154 |
| CTGGTAGC | -0.224 |
| ATCGGAAA | 0.424 |
| CGGAAAGA | 0.407 |
| CCGGAACC | 0.41 |

| Sequence | PBM E-score |
| --- | --- |
| CAGTTCGC | -0.194 |
| ACGTTCCG | 0.398 |
| CTGGAGCA | -0.262 |
| CATACAGA | -0.0776 |
| AGGGTGTA | -0.093 |
| TCACATCA | -0.0958 |
| ACTAGGTA | -0.202 |
| ATTCGGGG | 0.34 |
| GTGCGTCA | -0.101 |
| CTCGGTGC | 0.244 |
| AATCTCGT | -0.0273 |
| ATATTCCA | 0.0331 |
| CGATGGTC | -0.158 |
| ATTAGTAA | 0.076 |
| CGGATACC | 0.41 |
| CGGGAAGC | 0.299 |
| AGTAGGGG | 0.0719 |
| CGTCGGGA | 0.383 |
| CACCGTCA | -0.13 |
| ACGGAACG | 0.327 |
| GCCGGATA | 0.409 |
| TTTCGAAA | -0.307 |
| CGGGGATC | 0.279 |
| GACCGGAA | 0.316 |
| CGCTCCCA | -0.0934 |

| Sequence | PBM E-score |
| --- | --- |
| CTGAAACA | 0.0153 |
| ACGCTCGC | -0.227 |
| ACGGCAGA | 0.156 |
| CGGTAGGA | 0.136 |
| CACGAACA | -0.0987 |
| GTTCCCCA | -0.244 |
| GATCCGTA | 0.351 |
| GCGGTTAA | 0.17 |
| CCGACCCC | 0.214 |
| GTCGGCAC | 0.361 |
| ACGAGAAC | -0.149 |
| CTTCTTTA | -0.0675 |
| CCCTTGAG | -0.134 |
| CAGAGGCC | -0.204 |
| CGTTCGTA | -0.0524 |
| AACTAACT | 0.0909 |
| ACGAGACC | -0.0429 |
| ATCCGGTA | 0.322 |
| CCTGGCAG | -0.289 |
| CCGGAACA | 0.431 |
| GTAGCCTA | -0.382 |
| ACCTGGTG | -0.0216 |
| ACTCGGAC | 0.327 |
| AGCCGGCA | 0.316 |
| GTACCCAA | -0.0334 |

| Sequence | PBM E-score |
| --- | --- |
| ATAACCGA | 0.388 |
| GCAAAAAA | 0.137 |
| GCCCCGGA | 0.385 |
| GACGAAAA | 0.0557 |
| ACTTTCGA | -0.0194 |
| CCGGGACA | 0.326 |
| GCGGCAAA | 0.182 |
| CGGTGGAG | 0.121 |
| CAAATCTA | -0.211 |
| AACCGGAT | 0.383 |
| GCCGAAAC | 0.397 |
| CCACCACG | -0.109 |
| ATTATGGG | -0.0331 |
| ATCCGGAG | 0.385 |
| TACACTGA | -0.0306 |
| CCGTTCCA | 0.183 |
| ATCCGACC | 0.425 |
| CTCCGACC | 0.315 |
| AGAACTTG | -0.161 |
| AAGGTACG | -0.0106 |
| AAGAAACG | -0.084 |
| CCACTTGA | -0.0304 |
| CTATTCAG | -0.288 |
| CGAGCCGA | 0.399 |
| AGCTGCAA | -0.0718 |

| Sequence | PBM E-score |
| --- | --- |
| CGCGGATA | 0.4 |
| CGAGTCAA | -0.0247 |
| ACTCCAAA | -0.0951 |
| GGGAACAA | 0.225 |
| CGTTACTC | -0.0977 |
| AAGATCCC | 0.126 |
| ATTATCTC | 0.0642 |
| ACGAGGCG | -0.0457 |
| ACTCCCGC | 0.234 |
| CGGAACTC | 0.401 |
| CGCCACGC | -0.108 |
| GCCATTCC | 0.127 |
| CCGAAGTC | 0.417 |
| ATGCTGAG | -0.229 |
| AGTTCGGA | 0.442 |
| GTCAGGAC | -0.21 |
| TAAATGGA | -0.104 |
| GGGGTTAA | 0.0779 |
| ACGGCCCG | 0.284 |
| AATCAATA | -0.0212 |
| CACTTCCG | 0.397 |
| GTGATCTA | -0.0262 |
| AGCTCGGG | 0.443 |
| ACCTCGTG | -0.0555 |
| ACTTTCCC | 0.121 |

| Sequence | PBM E-score |
| --- | --- |
| CGGGAATA | 0.417 |
| CCTTCGAA | -0.117 |
| CCGGGTAC | 0.375 |
| CTTTCGGC | 0.386 |
| GATAGCGA | -0.0238 |
| AAATTGCG | 0.114 |
| AAACCATA | -0.0199 |
| AACCTCGA | -0.0623 |
| TCATCCCA | -0.181 |
| CGAACCGA | 0.397 |
| CCGAGGTC | 0.424 |
| CTTTCGAA | -0.204 |
| GATCGGAA | 0.425 |
| AAATTCCC | 0.167 |
| ACGTTCCT | -0.168 |
| GCTCCGAA | 0.4 |
| ATCTCCGG | 0.345 |
| CCCTCGGA | 0.464 |
| CAGGATAA | -0.12 |
| ACGGATAG | 0.381 |
| ACCAAGAA | -0.0301 |
| CATACCGA | 0.287 |
| GGTGCCTA | -0.0355 |
| ACCGCAGG | 0.0861 |
| ACCCGAAT | 0.425 |

| Sequence | PBM E-score |
| --- | --- |
| CACCGCAA | 0.0924 |
| ATCATCCG | 0.414 |
| GTTCCGCA | 0.293 |
| CGCGGAAC | 0.395 |
| CTCGACAC | -0.144 |
| CTGATATC | 0.136 |
| ACTGATCT | -0.0326 |
| TTCCCGAA | 0.46 |
| ACATCGGA | 0.346 |
| GCGCGGAA | 0.338 |
| CTCTTTGA | -0.285 |
| CAATCGTC | -0.187 |
| GTCGGCTA | 0.377 |
| TCCAGTAA | -0.176 |
| AGATTTAG | -0.0774 |
| GCGAGTAC | -0.0817 |
| CATCGGAA | 0.435 |
| TGAGCTAA | -0.15 |
| CCCGAGCA | 0.405 |
| CAGATCCG | 0.416 |
| CAATTCTA | -0.196 |
| CTCCCGAA | 0.43 |
| GCGAGATA | 0.026 |
| CAGAAAGC | -0.131 |
| ATATCGGC | 0.316 |

| Sequence | PBM E-score |
| --- | --- |
| ACTTATCT | -0.211 |
| TACCGAGA | 0.431 |
| AAATCATT | -0.067 |
| CGGATCCG | 0.462 |
| TCGGCACA | 0.441 |
| CGCGAGGC | 0.0155 |
| ACTGAATG | 0.0782 |
| TCATTGCA | -0.328 |
| ACGAGCCG | 0.292 |
| CCTCGGAC | 0.321 |
| ATAGCGTC | -0.209 |
| ATTGGGTG | -0.0143 |
| AGGCGGAA | 0.278 |
| ACCAATCT | 0.0037 |
| GGGATAGA | -0.0799 |
| CTTATCGA | -0.105 |
| CCGCGCAA | 0.0559 |
| AATGAGGC | -0.312 |
| CGTCCTGA | -0.249 |
